In PubChem BioAssay (NCI):
The panel holds about 83,000 compounds, 20% with a hit somewhere; the sample as a whole holds those more often.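 Single-dose data. Exposure time 48 hours. Values below 10 considered active.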 The source made the active and inactive calls.

These compounds were tested on U251 CNS (assay: NCI-60 one-dose screen, 48 h (100 = growth as untreated, 0 = no growth, -100 = all killed)). Settings: 10 µM.
Description: Growth inhibition of the U251 human tumor cell line is measured as a screen for anti-cancer activity. Cells are grown in 96 well plates and exposed to the test compound for 48 hours. Compounds are tested at a single concentration, which is 10^-5 M for most compounds. The reported endpoint is percent growth (GI% or GIPRCNT), where numbers from 0 - 100% represent growth inhibition, and numbers from -100% - 0 represent cell death. For example, a value of 40 represents 60% growth inhibition. A value of 0 means no net growth occurred over the course of the experiment. A value of -40 indicates 40% of cells at the beginning of the experiment died by the end of the experiment. A value of -100 means all cells are dead at the end of the experiment.
NCI-60 Human Tumor Cell Lines Screen was performed using the standard one-dose NCI protocol, which is described in more detail at https://dtp.cancer.gov/discovery_development/nci-60/default.htm.
Compounds with GIPRCNT values below 10 were considered active. Activity score was based on GIPRCNT using the following formula: […]
Score is 0 for GIPRCNT values of 100 or above, 50 for GIPRCNT values of 0, and 100 for GIPRCNT values of -100.

Q: With O=[N+]([O-])c1ccc(S(=O)(=O)OCCCCOS(=O)(=O)c2ccc([N+](=O)[O-])cc2)cc1 as the compound, how does the growth read?
A: 104% (inactive)

Q: For CN(C)c1ccc2cc(-c3cc4c(oc3=O)-c3ccccc3OC4O)c(=O)oc2c1 (stereo not given), which growth is on record?
A: 30% (inactive)

Q: With N#CC1C=Cc2c(ccc3ccccc23)N1C(=O)c1ccccc1 (stereo not given) as the compound, how does the growth read?
A: 24% (inactive)

Q: CCCCCCCCCCSC(=N)N (tested in a mixture with another compound) was tested. Which growth did it give?
A: 31.6% (inactive)

Q: Which growth does the source give for CC(=O)Nc1nc(C)c(C(=O)NNC=O)s1 here?
A: 109% (inactive)

Q: Which growth does the source give for Nc1ncc(-c2ccc(C(F)(F)F)cc2)c(NC2CCCCCC2)n1 here?
A: 22.5% (inactive)

Q: Which growth does the source give for O=C(C=P(c1ccccc1)(c1ccccc1)c1ccccc1)c1ccc(Br)cc1 here?
A: 97.1% (inactive)

Q: How did the growth turn out when CCCCCCCCCCCCCCCCn1cc[n+](C)c1 was run?
A: -70% (active)

Q: How did the growth turn out when CCCCn1c(=O)[nH]c(N)c(C(c2ccc(Cl)cc2)c2c(N)[nH]c(=O)n(CCCC)c2=O)c1=O was run?
A: 35.8% (inactive)

Q: COc1cccc(C(=O)NNc2nc(N3CCOCC3)nc(N3CCN(C(c4ccccc4)c4ccccc4)CC3)n2)c1 was tested. Which growth did it give?
A: 85.2% (inactive)

Q: Cc1ccc2c(c1)-c1cc(C)nn1-c1ccc(C#N)cc1O2 was tested. Which growth did it give?
A: 46.9% (inactive)

Q: With CC(C)OCc1cc(CN2CCN(c3cccc(Cl)c3)CC2)c(O)c2ncccc12 as the compound, how does the growth read?
A: -37.8% (active)

Q: Which growth does the source give for N#C/C(=C/c1cc([N+](=O)[O-])ccc1Cl)C(N)=O here?
A: 93.6% (inactive)

Q: With O=C(/C=C/c1nnc2n(Cc3ccccc3)c(=O)c3c4c(sc3n12)CCCC4)c1ccccc1 as the compound, how does the growth read?
A: 40.6% (inactive)

Q: With CCN(CC)CC(O)Cc1ccc(OC)cc1 (stereo not given) as the compound, how does the growth read?
A: 108% (inactive)

Q: With CC(C)(C)CC(C)(C)c1ccc(O)c(Cc2ccc(Cl)cc2Cl)c1 as the compound, how does the growth read?
A: -95.3% (active)

Q: Which growth does the source give for CC(=O)OCC(COC(C)=O)(COC(C)=O)COC(C)=O here?
A: 103% (inactive)

Q: CC(=O)OC1Oc2ccccc2-c2oc(=O)c(-c3ccc(F)cc3)cc21 (stereo not given) was tested. Which growth did it give?
A: 76.2% (inactive)

Q: How did the growth turn out when CS(=O)(=O)Nc1ccc([N+](=O)[O-])cc1Oc1ccccc1 was run?
A: 90.4% (inactive)

Q: Which growth does the source give for COc1cccc2c1O/C(=C\c1ncc([N+](=O)[O-])n1C)C2=O here?
A: -11.7% (active)

Q: With N#CN1CC[C@H](C(=O)Nc2ncc(-c3ccccc3)s2)C1 as the compound, how does the growth read?
A: 2.64% (active)

Q: With CCc1nn2c(-c3cc(OC)c(OC)c(OC)c3)c(-c3cc(OC)c(OC)c(OC)c3)nc2s1 as the compound, how does the growth read?
A: 58.1% (inactive)

Q: For CC(C)C(C)C(N)C(=O)O (stereo not given), which growth is on record?
A: 103% (inactive)

Q: With Oc1[nH]c2ccccc2c1/C=c1/cc2c(c(-c3ccc(C(F)(F)F)cc3)n1)=Nc1ccccc1-2 as the compound, how does the growth read?
A: 60.1% (inactive)

Q: For N#CN1CC[C@H](C(=O)Nc2ncc(-c3ccncc3)s2)C1, which growth is on record?
A: 1.7% (active)

Q: For COc1ccc(-c2[nH]ncc2-c2cc(OC)c(OC)c(OC)c2)cc1, which growth is on record?
A: 6.25% (active)

Q: Which growth does the source give for COc1cc(/C=C2\C(=O)Nc3cc(C)c(O)cc32)cc(OC)c1OC here?
A: 44.5% (inactive)

Q: For CCOC(=O)c1cc2c(n1Cc1ccccc1)-c1oncc1CC2, which growth is on record?
A: 95.6% (inactive)

Q: With CCOC(=O)c1cc(-c2ccccc2)nc(N)n1 as the compound, how does the growth read?
A: 98.3% (inactive)

Q: How did the growth turn out when FC(F)(F)c1ccc(-c2cnc(Br)nc2NC2CCCCCC2)cc1 was run?
A: 12.1% (inactive)

Q: For CCSc1nc2c([nH]1)c(=O)n(C)c(=S)n2C, which growth is on record?
A: 105% (inactive)

Q: With O=c1cc(CSc2nnc(-c3ccccc3)n2-c2ccc(F)cc2)c2ccc3ccccc3c2o1 as the compound, how does the growth read?
A: 98.8% (inactive)

Q: How did the growth turn out when O=C1/C(=C/c2ccc(O)cc2)Cc2ccc(Cl)cc21 was run?
A: 95.8% (inactive)

Q: With COc1ccc(OC)c([N+](=O)[O-])c1C=O as the compound, how does the growth read?
A: 105% (inactive)

Q: For CCCCCCCCCCCCCC[n+]1ccccc1, which growth is on record?
A: -88.3% (active)

Q: Which growth does the source give for COc1cccc(C(=O)N(c2ccc(F)c(F)c2)C(C(=O)NC(C)(C)C)c2cc3c(C)cc(C)cc3nc2Cl)c1 (stereo not given) here?
A: 69% (inactive)

Q: For Cc1[nH]nc2c(=S)[nH]c(=O)[nH]c12, which growth is on record?
A: 100% (inactive)

Q: For Clc1ccc(-c2nc(-c3cccs3)cn3ccnc23)cc1, which growth is on record?
A: 82.5% (inactive)

Q: How did the growth turn out when CCN(CCCNC(=O)Cc1cc(=O)oc2cc(N(C)C)ccc12)CCNc1ccnc2cc(Cl)ccc12 was run?
A: 58.9% (inactive)

Q: For CCOC(=O)CSC(=S)SCC(=O)OCC, which growth is on record?
A: 104% (inactive)
